# From PMC7862700, “An all-to-all approach to the identification of sequence-specific readers for epigenetic DNA modifications on cytosine”
# Columns and labels:
# Test in all cases: DAPPL (digital affinity profiling via proximity ligation, sequencing); 10 mM Tris-HCl pH 7.5, 50 mM NaCl, 1 mM DTT, 4% glycerol, room temperature, 30 min; GST-TFs on glutathione beads, 16-mer random dsDNA library, 0.1% formaldehyde crosslink after washing; high values mean tight binding
# [1] = target: T1, FLI1 (Homo sapiens, UniProt Q01543 1-452); details: protein: recombinant; tags: N-terminal GST; dsDNA, one strand shown
# T1 sequence: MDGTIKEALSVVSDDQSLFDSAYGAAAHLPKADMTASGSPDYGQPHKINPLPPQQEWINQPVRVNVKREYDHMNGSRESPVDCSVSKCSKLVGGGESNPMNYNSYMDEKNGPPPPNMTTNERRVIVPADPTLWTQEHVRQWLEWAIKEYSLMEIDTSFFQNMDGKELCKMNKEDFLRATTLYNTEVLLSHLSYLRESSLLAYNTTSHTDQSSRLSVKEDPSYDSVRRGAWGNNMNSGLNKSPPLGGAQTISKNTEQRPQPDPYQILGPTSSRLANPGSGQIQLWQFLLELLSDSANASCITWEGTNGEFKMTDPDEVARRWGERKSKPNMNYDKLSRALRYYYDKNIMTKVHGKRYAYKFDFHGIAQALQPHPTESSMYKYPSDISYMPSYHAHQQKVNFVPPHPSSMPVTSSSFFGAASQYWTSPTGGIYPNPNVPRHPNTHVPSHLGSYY
# In short: (§1)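 Human transcription factors were made in yeast as GST fusions, captured on glutathione beads and barcoded with DNA. With a tag-only sample included, the pool was incubated with 200 nmole of a random double-stranded 16-mer DNA library in Tris/NaCl/DTT/glycerol buffer at room temperature for 30 min, then crosslinked with 0.1% formaldehyde after washing, ligated by proximity, amplified and sequenced. For binding signal, each hexamer's read frequency for a factor is divided by its frequency for the tag-only sample.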
# [2] = target: ELF1 (Homo sapiens, UniProt P32519 1-619); details: protein: recombinant; tags: N-terminal GST; dsDNA, one strand shown
# In short: as §1
# [3] = target: T2, EHF (Homo sapiens, UniProt Q9NZC4 1-300); details: protein: recombinant; tags: N-terminal GST; dsDNA, one strand shown
# T2 sequence: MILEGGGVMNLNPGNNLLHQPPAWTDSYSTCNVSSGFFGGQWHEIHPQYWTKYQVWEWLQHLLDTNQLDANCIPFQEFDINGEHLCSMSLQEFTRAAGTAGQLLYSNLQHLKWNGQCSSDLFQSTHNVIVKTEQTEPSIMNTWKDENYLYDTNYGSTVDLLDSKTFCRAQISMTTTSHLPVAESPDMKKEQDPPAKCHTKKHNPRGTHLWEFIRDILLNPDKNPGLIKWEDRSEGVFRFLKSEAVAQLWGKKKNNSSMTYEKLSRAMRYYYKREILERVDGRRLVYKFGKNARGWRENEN
# In short: as §1
# [4] = target: SPI1 (Homo sapiens, UniProt P17947 1-270); details: protein: recombinant; tags: N-terminal GST; dsDNA, one strand shown
# In short: as §1
# [5] = target: SPIB (Homo sapiens, UniProt Q01892 1-262); details: protein: recombinant; tags: N-terminal GST; dsDNA, one strand shown
# In short: as §1
# [6] = target: T3, ELK3 (Homo sapiens, UniProt P41970 1-407); details: protein: recombinant; tags: N-terminal GST; dsDNA, one strand shown
# T3 sequence: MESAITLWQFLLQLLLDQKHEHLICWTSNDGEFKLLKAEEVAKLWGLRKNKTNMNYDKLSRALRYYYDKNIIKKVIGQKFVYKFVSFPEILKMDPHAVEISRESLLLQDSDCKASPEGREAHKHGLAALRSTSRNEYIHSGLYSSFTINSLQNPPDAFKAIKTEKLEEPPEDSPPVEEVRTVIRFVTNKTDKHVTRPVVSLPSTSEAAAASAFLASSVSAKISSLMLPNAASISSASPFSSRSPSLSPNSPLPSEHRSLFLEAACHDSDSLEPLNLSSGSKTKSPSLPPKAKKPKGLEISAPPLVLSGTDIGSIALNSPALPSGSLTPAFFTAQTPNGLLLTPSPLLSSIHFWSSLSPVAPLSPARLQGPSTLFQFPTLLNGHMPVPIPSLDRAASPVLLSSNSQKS
# In short: as §1
# [7] = target: T4, FEV (Homo sapiens, UniProt Q99581 1-238); details: protein: recombinant; tags: N-terminal GST; dsDNA, one strand shown
# T4 sequence: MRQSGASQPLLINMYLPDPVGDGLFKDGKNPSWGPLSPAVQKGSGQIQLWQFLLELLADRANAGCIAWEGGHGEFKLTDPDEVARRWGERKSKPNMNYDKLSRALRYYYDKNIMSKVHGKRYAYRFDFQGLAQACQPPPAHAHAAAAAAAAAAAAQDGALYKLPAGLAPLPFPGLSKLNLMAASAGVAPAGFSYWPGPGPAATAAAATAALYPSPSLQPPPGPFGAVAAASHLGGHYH
# In short: as §1
# [8] = target: ETV5 (Homo sapiens, UniProt P41161 1-510); details: protein: recombinant; tags: N-terminal GST; dsDNA, one strand shown
# In short: as §1
# [9] = target: HSF1 (Homo sapiens, UniProt Q00613 1-529); details: protein: recombinant; tags: N-terminal GST; chain copies: 3; dsDNA, one strand shown
# In short: as §1
# [10] = target: T5, SPIC (Homo sapiens, UniProt Q8N5J4 1-248); details: protein: recombinant; tags: N-terminal GST; dsDNA, one strand shown
# T5 sequence: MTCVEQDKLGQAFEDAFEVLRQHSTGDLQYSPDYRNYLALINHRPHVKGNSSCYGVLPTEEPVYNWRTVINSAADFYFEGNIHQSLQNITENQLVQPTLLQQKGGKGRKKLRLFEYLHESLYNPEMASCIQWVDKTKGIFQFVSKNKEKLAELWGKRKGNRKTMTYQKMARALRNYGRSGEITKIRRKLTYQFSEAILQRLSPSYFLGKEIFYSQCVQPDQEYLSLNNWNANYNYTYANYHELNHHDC
# In short: as §1
# [11] = target: ELF4 (Homo sapiens, UniProt Q99607 1-663); details: protein: recombinant; tags: N-terminal GST; dsDNA, one strand shown
# In short: as §1
# [12] = target: T6, ELK4 (Homo sapiens, UniProt P28324-2 1-405); details: protein: recombinant; tags: N-terminal GST; dsDNA, one strand shown
# T6 sequence: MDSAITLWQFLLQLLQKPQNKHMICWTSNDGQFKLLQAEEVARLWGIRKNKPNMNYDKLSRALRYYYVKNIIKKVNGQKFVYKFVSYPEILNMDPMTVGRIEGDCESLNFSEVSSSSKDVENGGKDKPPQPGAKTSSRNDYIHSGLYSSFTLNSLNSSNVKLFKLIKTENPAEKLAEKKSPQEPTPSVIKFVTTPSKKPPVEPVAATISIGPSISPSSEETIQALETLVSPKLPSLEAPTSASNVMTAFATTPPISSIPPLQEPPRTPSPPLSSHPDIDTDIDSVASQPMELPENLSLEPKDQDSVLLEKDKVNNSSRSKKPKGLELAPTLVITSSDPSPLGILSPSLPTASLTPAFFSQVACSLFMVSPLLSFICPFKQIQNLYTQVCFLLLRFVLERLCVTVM
# In short: as §1
# [13] = target: T7, ETV2 (Homo sapiens, UniProt O00321 1-342); details: protein: recombinant; tags: N-terminal GST; dsDNA, one strand shown
# T7 sequence: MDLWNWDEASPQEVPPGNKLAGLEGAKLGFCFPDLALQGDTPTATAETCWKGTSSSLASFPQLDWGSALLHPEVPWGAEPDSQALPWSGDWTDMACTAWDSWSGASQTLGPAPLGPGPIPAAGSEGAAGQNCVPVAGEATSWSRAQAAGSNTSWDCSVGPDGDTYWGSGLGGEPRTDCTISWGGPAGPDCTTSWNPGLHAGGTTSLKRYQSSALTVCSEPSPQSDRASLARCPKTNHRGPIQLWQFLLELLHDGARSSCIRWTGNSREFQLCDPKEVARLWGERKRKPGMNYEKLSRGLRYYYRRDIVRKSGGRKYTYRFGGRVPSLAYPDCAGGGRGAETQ
# In short: as §1
# [14] = target: T8, ELF3 (Homo sapiens, UniProt P78545 1-371); details: protein: recombinant; tags: N-terminal GST; dsDNA, one strand shown
# T8 sequence: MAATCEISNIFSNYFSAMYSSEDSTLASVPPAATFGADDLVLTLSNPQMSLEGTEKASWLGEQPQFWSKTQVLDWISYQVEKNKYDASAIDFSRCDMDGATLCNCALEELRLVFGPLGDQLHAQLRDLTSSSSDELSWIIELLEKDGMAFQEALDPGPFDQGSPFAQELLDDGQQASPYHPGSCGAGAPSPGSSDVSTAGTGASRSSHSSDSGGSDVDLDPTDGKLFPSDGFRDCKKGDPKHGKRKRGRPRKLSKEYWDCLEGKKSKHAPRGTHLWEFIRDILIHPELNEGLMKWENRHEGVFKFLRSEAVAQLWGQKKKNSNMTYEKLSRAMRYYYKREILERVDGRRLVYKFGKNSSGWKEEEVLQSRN
# In short: as §1
# [15] = target: CRX (Homo sapiens, UniProt O43186 1-299); details: protein: recombinant; tags: N-terminal GST; dsDNA, one strand shown
# In short: as §1
# [16] = target: ETV1 (Homo sapiens, UniProt P50549 1-477); details: protein: recombinant; tags: N-terminal GST; dsDNA, one strand shown
# In short: as §1
# Chain of ETV1 (P50549 whole entry): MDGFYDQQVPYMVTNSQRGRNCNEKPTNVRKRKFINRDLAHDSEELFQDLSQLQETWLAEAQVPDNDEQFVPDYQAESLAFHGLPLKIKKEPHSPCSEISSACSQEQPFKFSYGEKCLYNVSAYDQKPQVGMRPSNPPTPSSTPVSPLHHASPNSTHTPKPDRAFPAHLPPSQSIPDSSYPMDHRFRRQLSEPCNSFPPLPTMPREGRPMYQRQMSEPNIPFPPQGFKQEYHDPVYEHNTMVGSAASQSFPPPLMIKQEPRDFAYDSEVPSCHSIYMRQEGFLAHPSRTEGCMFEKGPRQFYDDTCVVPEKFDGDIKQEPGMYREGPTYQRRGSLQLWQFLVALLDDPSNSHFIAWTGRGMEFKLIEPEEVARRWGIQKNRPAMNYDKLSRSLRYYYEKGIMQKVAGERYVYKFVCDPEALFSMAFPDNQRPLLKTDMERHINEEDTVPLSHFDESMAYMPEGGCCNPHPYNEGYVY
# Chain of SPIB (Q01892 whole entry): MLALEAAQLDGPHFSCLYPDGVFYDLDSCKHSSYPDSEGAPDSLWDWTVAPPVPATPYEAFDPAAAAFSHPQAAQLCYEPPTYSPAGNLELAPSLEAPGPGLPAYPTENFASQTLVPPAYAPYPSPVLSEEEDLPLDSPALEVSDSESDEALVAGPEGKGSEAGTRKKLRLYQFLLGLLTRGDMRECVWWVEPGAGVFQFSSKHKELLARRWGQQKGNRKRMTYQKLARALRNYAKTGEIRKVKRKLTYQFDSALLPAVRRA
# Chain of ETV5 (P41161 whole entry): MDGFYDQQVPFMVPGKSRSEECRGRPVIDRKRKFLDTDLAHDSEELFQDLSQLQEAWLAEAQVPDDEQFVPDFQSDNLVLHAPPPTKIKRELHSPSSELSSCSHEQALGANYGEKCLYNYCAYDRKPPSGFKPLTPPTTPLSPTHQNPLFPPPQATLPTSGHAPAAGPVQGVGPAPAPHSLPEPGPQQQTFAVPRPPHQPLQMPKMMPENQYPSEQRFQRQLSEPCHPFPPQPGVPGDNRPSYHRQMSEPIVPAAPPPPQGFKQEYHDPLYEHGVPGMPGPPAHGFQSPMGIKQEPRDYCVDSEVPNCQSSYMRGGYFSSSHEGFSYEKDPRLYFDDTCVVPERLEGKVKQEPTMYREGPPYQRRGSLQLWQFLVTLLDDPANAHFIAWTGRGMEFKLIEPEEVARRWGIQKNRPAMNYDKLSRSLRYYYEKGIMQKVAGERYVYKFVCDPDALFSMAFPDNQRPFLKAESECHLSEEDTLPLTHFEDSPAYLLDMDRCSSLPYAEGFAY
# Chain of CRX (O43186 whole entry): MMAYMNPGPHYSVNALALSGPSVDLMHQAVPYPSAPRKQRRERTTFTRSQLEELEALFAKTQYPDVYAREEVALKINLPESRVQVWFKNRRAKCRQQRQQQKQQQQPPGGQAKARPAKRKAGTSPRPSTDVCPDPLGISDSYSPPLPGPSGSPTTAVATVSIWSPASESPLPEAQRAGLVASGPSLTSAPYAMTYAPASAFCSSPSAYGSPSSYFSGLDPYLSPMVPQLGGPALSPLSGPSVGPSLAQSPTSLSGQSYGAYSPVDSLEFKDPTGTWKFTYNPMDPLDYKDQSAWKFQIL
# Chain of ELF1 (P32519 whole entry): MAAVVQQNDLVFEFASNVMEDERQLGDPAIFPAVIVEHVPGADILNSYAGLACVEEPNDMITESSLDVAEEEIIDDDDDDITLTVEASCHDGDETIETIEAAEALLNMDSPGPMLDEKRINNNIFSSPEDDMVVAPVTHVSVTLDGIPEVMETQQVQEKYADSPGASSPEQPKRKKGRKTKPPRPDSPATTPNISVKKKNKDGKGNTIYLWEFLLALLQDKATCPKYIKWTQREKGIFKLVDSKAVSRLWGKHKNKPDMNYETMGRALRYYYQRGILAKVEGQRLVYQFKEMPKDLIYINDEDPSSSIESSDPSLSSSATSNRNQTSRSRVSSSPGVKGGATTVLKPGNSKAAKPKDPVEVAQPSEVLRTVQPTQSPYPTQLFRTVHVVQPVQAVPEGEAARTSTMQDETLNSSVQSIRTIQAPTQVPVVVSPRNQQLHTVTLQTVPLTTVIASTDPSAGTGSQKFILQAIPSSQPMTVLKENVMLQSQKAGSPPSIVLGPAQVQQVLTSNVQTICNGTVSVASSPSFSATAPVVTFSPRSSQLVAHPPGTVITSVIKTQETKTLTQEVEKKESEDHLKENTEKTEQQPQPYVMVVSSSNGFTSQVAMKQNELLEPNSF
# Chain of HSF1 (Q00613 whole entry): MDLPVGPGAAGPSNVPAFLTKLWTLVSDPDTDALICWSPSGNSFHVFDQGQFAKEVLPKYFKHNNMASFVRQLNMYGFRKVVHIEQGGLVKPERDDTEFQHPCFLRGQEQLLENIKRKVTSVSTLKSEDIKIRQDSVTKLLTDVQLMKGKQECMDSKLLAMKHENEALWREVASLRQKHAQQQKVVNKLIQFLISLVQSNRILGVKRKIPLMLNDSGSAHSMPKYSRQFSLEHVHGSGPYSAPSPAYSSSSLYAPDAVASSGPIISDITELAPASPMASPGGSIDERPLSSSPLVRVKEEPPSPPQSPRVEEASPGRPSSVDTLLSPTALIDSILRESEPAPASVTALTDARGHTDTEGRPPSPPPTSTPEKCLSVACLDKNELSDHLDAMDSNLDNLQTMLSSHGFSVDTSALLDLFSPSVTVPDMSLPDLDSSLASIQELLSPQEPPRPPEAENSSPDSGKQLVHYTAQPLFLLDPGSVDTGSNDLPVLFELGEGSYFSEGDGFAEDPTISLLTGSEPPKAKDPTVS
# Chain of ELF4 (Q99607 whole entry): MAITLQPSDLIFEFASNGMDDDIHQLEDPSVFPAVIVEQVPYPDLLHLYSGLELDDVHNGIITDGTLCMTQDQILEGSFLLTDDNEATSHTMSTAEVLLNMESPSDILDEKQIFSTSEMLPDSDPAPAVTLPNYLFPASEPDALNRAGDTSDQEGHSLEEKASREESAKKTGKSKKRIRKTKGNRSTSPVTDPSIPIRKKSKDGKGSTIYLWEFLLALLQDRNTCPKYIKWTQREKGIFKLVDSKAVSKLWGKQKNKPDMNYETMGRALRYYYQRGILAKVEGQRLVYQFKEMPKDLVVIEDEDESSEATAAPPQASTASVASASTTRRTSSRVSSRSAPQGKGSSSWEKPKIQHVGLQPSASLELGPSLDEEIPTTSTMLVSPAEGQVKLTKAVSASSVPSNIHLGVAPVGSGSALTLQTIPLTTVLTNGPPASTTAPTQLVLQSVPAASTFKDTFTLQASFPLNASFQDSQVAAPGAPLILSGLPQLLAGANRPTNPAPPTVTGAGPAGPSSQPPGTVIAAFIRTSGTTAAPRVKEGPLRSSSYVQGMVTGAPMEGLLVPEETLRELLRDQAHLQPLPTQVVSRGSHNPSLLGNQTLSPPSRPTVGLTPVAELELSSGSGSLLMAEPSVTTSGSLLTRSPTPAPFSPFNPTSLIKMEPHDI
sequence,measurement,setting,value
CATCGA,binding signal,[1],"1.12 fold enrichment (6-mer frequency, TF over GST control)"
same,binding signal,[2],"1.12 fold enrichment (6-mer frequency, TF over GST control)"
same,binding signal,[3],"1.16 fold enrichment (6-mer frequency, TF over GST control)"
same,binding signal,[4],"1.09 fold enrichment (6-mer frequency, TF over GST control)"
same,binding signal,[5],"1.03 fold enrichment (6-mer frequency, TF over GST control)"
same,binding signal,[6],"1.03 fold enrichment (6-mer frequency, TF over GST control)"
same,binding signal,[7],"1.05 fold enrichment (6-mer frequency, TF over GST control)"
same,binding signal,[8],"1.17 fold enrichment (6-mer frequency, TF over GST control)"
same,binding signal,[9],"1.42 fold enrichment (6-mer frequency, TF over GST control)"
same,binding signal,[10],"1.06 fold enrichment (6-mer frequency, TF over GST control)"
same,binding signal,[11],"1.12 fold enrichment (6-mer frequency, TF over GST control)"
same,binding signal,[12],"1.06 fold enrichment (6-mer frequency, TF over GST control)"
same,binding signal,[13],"1.16 fold enrichment (6-mer frequency, TF over GST control)"
same,binding signal,[14],"1.04 fold enrichment (6-mer frequency, TF over GST control)"
same,binding signal,[15],"1.05 fold enrichment (6-mer frequency, TF over GST control)"
same,binding signal,[16],"1.05 fold enrichment (6-mer frequency, TF over GST control)"
